Source: PubChem (National Center for Advancing Translational Sciences (NCATS))
Marburg entry inh: inhibitors of Marburg virus binding or cell entry | 300,000 tested, 1.8% active | Potency, µM (titrated, usually from 37.8 µM), actives largely listed as inhibitors | Marburg virus pseudotyped entry inhibition, cell reporter | AID 540276; calls by dose curve; tested in HEK293 cells
SARS PLP yeast: SARS-CoV PLP inhibition in yeast; S. cerevisiae expressing SARS-CoV PLpro, growth rescue; Potency, µM (highest dose often 32.9 µM), usual class: activators; 330,000 tested, 0.19% active; AID 485353; calls by dose curve; also: nearly all actives have a fitted effect of over 55% in size
FMDV inh: foot and mouth disease virus antiviral activity. FMDV antiviral cell-based qHTS. Potency, µM (titrated, usually from 57.9 µM), actives largely listed as inhibitors. 410,000 tested, 1.2% active. AID 1159524; calls by dose curve; tested in HEK293T cells; also: read-out not given here; nearly all actives have a fitted effect of over 45% in size
HCV inh: blocks hepatitis C virus | Huh7.5.1 HCVcc-Cre infection, luciferase reporter, 44 h | Potency, µM (doses to about 41.8 µM), most hits filed as inhibitors | 340,000 tested, 3.4% active; active = well fitted inhibition curve with a large enough effect; inconclusive = small, poorly fitted or top-dose-only effect, or another doubt; inactive = no such curve, though single readings can be large or run the other way
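A cell-based infection assay in which seeded cells (1,000 per well) receive test compound after 4 h, are inoculated with HCVcc-Cre at approximately 0.5 moi, and are incubated 44 h before luminescence detection.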
LASV entry inh: inhibitors of Lassa virus binding or cell entry; Lassa virus pseudotype entry inhibition, cell reporter; Potency, µM (titrated, usually from 37.9 µM), hits mostly inhibitors; 300,000 tested, 1.2% active; AID 540256; calls by dose curve; tested in HEK293 cells; also: nearly all actives have a fitted effect of over 50% in size
HCMV antiviral: human cytomegalovirus inhibition; HFF cells, HCMV-luciferase reporter, 72 h; hits give low values; activity change, negative = inhibition, % at 57.5 µM; 410,000 tested, 4.5% active; in the data active = activity change below about -60%; inconclusive = no clear call, values can overlap the other calls; inactive = above about -39%
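Compounds were evaluated in HFFs infected with an HCMV luciferase reporter virus (MOI 1 PFU/cell). Luciferase in lysates collected 72 h post infection served as the replication measure.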
A number is an active result; 0 = inactive; ? = inconclusive; - = no result given; [ ] = remark or other dose. This is a sample that favours compounds with a hit; in the whole collection about 8% have one here.

SMILES	Marburg entry inh	SARS PLP yeast	FMDV inh	HCV inh	LASV entry inh	HCMV antiviral
COc1ccc(OC)c([C@H](O)c2coc3ccc(O)c(CN4CCOCC4)c23)c1	0	-	-	-	-	-
COc1ccc(/C=N/NC(=O)c2cc(C(C)(C)C)[nH]n2)cc1COc1ccc(F)cc1F	?	0	?	?	?	0
C[C@H](CO)N1C[C@H](C)[C@@H](CN(C)C(=O)c2ccc(N3CCN(C)CC3)cc2)OCc2cn(nn2)CCCC1=O	-	-	-	-	-	0
CC(NC(=O)c1ccco1)C(=O)N1CCN(c2cccc(Cl)c2)CC1 (stereo unspecified)	-	0	0	0	-	0
CCc1ccc(CNCCc2ccccc2F)cc1	0	0	0	0	?	-72
CN(CC(=O)Nc1cccc(F)c1)CC(=O)Nc1cccc(S(=O)(=O)N(C)c2ccccc2)c1	?	-	?	?	?	0
CCCSc1nc(-c2ccccc2)cc(C(F)(F)F)c1C#N	0	0	0	?	0	?
O=C1/C(=N\S(=O)(=O)c2cccs2)C([n+]2ccccc2)=C([O-])c2ccccc21	-	0	25µM	6.3µM	-	-66
O=C(CN1CCN(S(=O)(=O)c2ccc(Br)cc2)CC1)N/N=C/c1cc([N+](=O)[O-])ccc1Cl	?	0	0	0	0	0
O=C(CSc1nnc(-c2cccs2)o1)Nc1cccc(S(=O)(=O)N2CCCCC2)c1	0	0	0	0	0	0
CN(c1ccccc1)S(=O)(=O)c1cccc(NC(=O)CN2C(=O)NC3(CCCCC3)C2=O)c1	-	0	0	3.2µM	-	0
CCOC(=O)c1c(-c2ccc(C)cc2)cn2ccccc12	0	0	0	10µM	0	0
CCOc1ccc(N(Cc2cc3cc(OC)ccc3[nH]c2=O)C(=O)C2CCCO2)cc1 (stereo unspecified)	0	0	0	0	0	0
O=[N+]([O-])c1cc(F)c2cccnc2c1O	-	0	0	0	-	0
O=C(CSCC(=O)N1CCOCC1)Nc1nc(-c2ccc3c(c2)OCO3)cs1	-	0	0	0	-	0
O=C(NCCS(=O)(=O)NCc1ccccc1)c1ccc2c(c1)OCO2	0	0	0	0	0	0
Cc1ccc(Nc2nc(NCc3ccco3)c3ccccc3n2)cc1	?	0	0	3.5µM	2.8µM	-82
CN(C)CCCN1c2ccccc2Sc2ccccc21	18µM	0	?	0[8.37 µM]	?	?
Cc1[nH]c2ccccc2c1/C=C(\C#N)C(=O)NCc1ccccc1	0	0	0	?	?	0
CN1CCCC(C(=O)Nc2cccc(Cl)c2)CC1 (stereo unspecified)	-	-	0	-	-	0
O=C1C2CSCN2C(=O)CN1CCCN1CCN(C(c2ccccc2)c2ccccc2)CC1 (stereo unspecified)	?	0	0	0	?	0
O=C(Nc1ccc(C(=O)N2CCCCC2)cc1)C1CCCCC1	0	0	0	0	0	0
CC1(C)N=C(N)N=C(N)N1c1ccc(Oc2ccc(Cl)cc2)c(Cl)c1	?	0	0	?	?	-99.5
CCOC(=O)C1CCN(C(=O)C2CCN(S(=O)(=O)c3c(C)noc3/C=C/c3ccc(C)cc3)CC2)CC1	-	-	0	-	?	0
COc1cc(NC(=O)C23CC4CC(C2)CC(n2cnc([N+](=O)[O-])n2)(C4)C3)cc(OC)c1	2.51µM	0	0	0	0	0
SMILES	Marburg entry inh	SARS PLP yeast	FMDV inh	HCV inh	LASV entry inh	HCMV antiviral
Cc1c(C)n(CCc2ccccc2)c2ncnc(NCCO)c12	-	0	0	0	-	0
CCOC(=O)c1cnc(-n2nc(C)cc2C)nc1NC(C)c1ccccc1 (stereo unspecified)	0	0	0	?	0	-97
COc1cccc(OCC(O)CN2CCC(Cc3ccccc3)CC2)c1 (stereo unspecified)	?	0	0	?	0	0
COc1ccc(NC(=O)CN(C)CC(=O)Nc2cccc(F)c2)cc1S(=O)(=O)N1CCCCC1	0	-	0	0	0	0
Cc1ccc2nc(-c3ccc(NC(=O)CCS(=O)(=O)c4ccccc4)cc3)sc2c1	?	0	?	?	1.8µM	-71
O=c1c2ccc(Cl)cc2nc(-c2cccc(C(F)(F)F)c2)n1O	?	0	?	?	2.5µM	-103
CCOC(=O)C1(C)CCCN(C(=O)Cc2ccc3ccccc3c2)C1 (stereo unspecified)	-	-	0	-	-	0
O=C(CSCc1ccc(Cl)cc1)Nc1cc([N+](=O)[O-])ccc1O	?	0	0	2.24µM	?	0
Cc1cc(C)n(-c2ccc(C(=O)N3CCN(S(=O)(=O)c4ccc(C(C)C)cc4)CC3)cc2)n1	-	0	?	?	-	0
COc1cccc(NC(=O)c2nc(S(C)(=O)=O)ncc2Cl)c1	?	0	22µM	?	?	-103
COc1cc(NC(=O)C2CSC3(C)CCC(=O)N23)c(OC)cc1Cl (stereo unspecified)	0	0	0	10µM	0	0
Cc1cccc(C(=O)N2CCC(=O)N(C(COCc3ccc(Cl)cc3)Cc3ccccc3)CC2)c1 (stereo unspecified)	0	0	?	?	10µM	0
CC(=O)/C(C#N)=C1\NC(=O)C(Cc2cc(Cl)ccc2Cl)S1 (stereo unspecified)	-	0	0	0	-	-89
CCOCCCNC(=O)c1ccc(-n2c(-c3ccccc3)cc3c2CCCCC3)cc1	-	-	0	-	0	?
O=C(NCCc1ccccc1)c1ccc2c(c1)N(Cc1c(F)cccc1Cl)C(=O)CS2	?	-	0	-	?	0
Cc1ccc(C(=O)COC(=O)c2ccccc2NC(=O)c2ccccc2)cc1[N+](=O)[O-]	0	0	0	0	0	?
O=C(NCC(c1ccco1)S(=O)(=O)c1ccc(Cl)cc1)c1ccccc1F (stereo unspecified)	-	-	0	-	0	0
Cc1ccccc1C(=O)N1CCN(c2ccc(NC(=O)c3ccc4c(c3)OCO4)cc2)CC1	?	0	13µM	?	?	0
N#Cc1c(NC(=O)c2cccc3ccccc23)sc2c1CCCC2	-	-	-	-	0.2µM	-
CN(C)c1oc(-c2ccccc2Cl)nc1S(=O)(=O)c1ccccc1	-	0	0	0	-	0
Cc1ccc(C)c(S(=O)(=O)c2nnn3c2nc(NCc2ccc4c(c2)OCO4)c2sccc23)c1	-	-	0	-	?	-79
Cc1ccc(CNCC(=O)Nc2ccc(C)cc2Br)cc1	0	0	0	0	0	-64.0
CC(=O)c1cccc(-n2nnnc2SCC(=O)Nc2ccccc2N2CCCCC2)c1	11.2µM	0	?	14.1µM	?	0
CCOC(=O)c1c(C)[nH]c(C(=O)OCC(=O)NC(C)(C)C)c1C	0	0	0	14.1µM	?	-79.8
Cc1cccc(NC(=O)CSc2nc3ccccc3nc2N2CCCCC2)c1	-	0	0	0	-	-84.0
